Test systems include DU-145 prostate; K-562 leukemia; MALME-3M melanoma; MDA-MB-231 breast; RXF 393 renal; SF-268 CNS; SF-295 CNS; SF-539 CNS; UACC-257 melanoma; M14 melanoma.
What all share (experiment): NCI-60 one-dose screen, 48 h (100 = growth as untreated, 0 = no growth, -100 = all killed)
What all share (conditions): 10 µM

SMILES strings stand for the structures. The panel holds about 83,000 compounds, 20% with a hit somewhere; the sample as a whole holds those more often.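 Each cell line was grown in a 96-well plate and treated with one concentration of compound for 48 hours. Values below 10 were considered active.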 A number with no mark means an inactive call. The source made the active and inactive calls.

Regarding `CCCCC(=O)N(c1ccc(Nc2c3ccccc3nc3cc([N+](=O)[O-])ccc23)cc1)S(C)(=O)=O`, the growth with DU-145 prostate is 26.3%; in the assay with K-562 leukemia, 64.3%; in the assay on MALME-3M melanoma, 92.7%; with MDA-MB-231 breast it was 84.6%; in the assay on RXF 393 renal, 75.8%; in the assay with SF-268 CNS it was 53%. Besides, the growth is 34.4% with SF-295 CNS, 79.8% in the assay on SF-539 CNS, 79.8% in the assay with UACC-257 melanoma and 92.9% in the assay with M14 melanoma.

As to `CCCCCCOc1ccc(/C=C/C(=O)c2ccc(B(O)O)cc2)cc1`, the growth in the assay with DU-145 prostate was 88.5%; with K-562 leukemia, 82.5%; in the assay on MALME-3M melanoma, 86.8%; in the assay with MDA-MB-231 breast, 73.8%; in the assay on RXF 393 renal, 74.2%; in the assay with SF-268 CNS it was 76.1%. Also, the growth was 111% in the assay on SF-295 CNS, 79.1% in the assay on SF-539 CNS, 83.4% with UACC-257 melanoma and 80.8% in the assay with M14 melanoma.

Consider `C=CCc1cc(Nc2c3ccc(Cl)cc3nc3ccc(OC)cc23)cc(CN(CC)CC)c1O`, for which the growth in the assay on DU-145 prostate is 20.5%; in the assay on K-562 leukemia, 3.36% (active); with MALME-3M melanoma, 2.15% (active); in the assay on MDA-MB-231 breast, 0.676% (active); in the assay with RXF 393 renal, 32.1%; with SF-268 CNS, 23%. Moreover, the growth in the assay on SF-295 CNS is -2.05% (active); with SF-539 CNS, 21.2%; in the assay with UACC-257 melanoma it was 4.74% (active); in the assay with M14 melanoma it was 19.8%.

Regarding `COc1ccc(-c2[nH]ncc2/C=C/c2cc(C(F)(F)F)[nH]c(=O)n2)cc1`, the growth with DU-145 prostate is 108%; with K-562 leukemia, 86.7%; in the assay on MALME-3M melanoma, 76.1%; in the assay on MDA-MB-231 breast, 103%; in the assay on RXF 393 renal it was 125%; in the assay on SF-268 CNS, 97.5%. Moreover, the growth in the assay with SF-295 CNS was 94.7%; in the assay with SF-539 CNS it was 86.7%; in the assay on UACC-257 melanoma it was 98.3%; in the assay with M14 melanoma it was 98.7%.

For the molecule `Cc1nn2c(/C=C3/C(=O)Nc4ccc(Cl)cc43)c(-c3ccccc3)nc2s1`, the growth was 31.9% in the assay on DU-145 prostate; 56.7% with K-562 leukemia; -2.37% (active) in the assay on MALME-3M melanoma; 8.13% (active) in the assay on MDA-MB-231 breast; 7.51% (active) in the assay with RXF 393 renal; 30.4% with SF-268 CNS. In addition, the growth in the assay on SF-295 CNS was 70.1%; in the assay on SF-539 CNS, 38.1%; in the assay on UACC-257 melanoma, 62.3%; with M14 melanoma, 55.4%.

`CC(C)(C)c1ccc(OCCCCCCN2CCNCC2)cc1`: the growth in the assay with DU-145 prostate is 86.2%; with K-562 leukemia it was 0.864% (active); in the assay on MALME-3M melanoma, 60.6%; with MDA-MB-231 breast, 36.4%; in the assay with RXF 393 renal, 46.2%; in the assay on SF-268 CNS, 78.2%. Moreover, the growth in the assay with SF-295 CNS is 57.7%; with SF-539 CNS it was 68.9%; in the assay with UACC-257 melanoma, 93.6%; with M14 melanoma, 22.6%.

Take `CNCCCNCCCN1C(=O)c2ccc3c4c(ccc(c24)C1=O)C(=O)N(CCCNCc1ccccc1OC)C3=O`: the growth in the assay with DU-145 prostate is -91.5% (active); in the assay with K-562 leukemia it was 4.42% (active); in the assay with MALME-3M melanoma it was -89.7% (active); with MDA-MB-231 breast it was 7.69% (active); in the assay with RXF 393 renal it was -11.5% (active); with SF-268 CNS, 4.85% (active). The growth in the assay with SF-295 CNS was 25.3%; in the assay on SF-539 CNS, 24.3%; in the assay on UACC-257 melanoma, -80.7% (active); with M14 melanoma, 0.979% (active).

With `O=S(=O)(O)C1(O)CCCCC1`, the growth is 54.1% in the assay with DU-145 prostate; 85.3% with K-562 leukemia; 86.9% with MALME-3M melanoma; 84.4% with MDA-MB-231 breast; 89.4% in the assay with RXF 393 renal; 104% with SF-268 CNS. Also, the growth in the assay with SF-295 CNS is 82.5%; in the assay with SF-539 CNS it was 84%; in the assay with UACC-257 melanoma it was 102%; in the assay on M14 melanoma, 91.2%.

For `CC(C)C[C@H](NC(=O)CCn1ccc2ccccc2c1=O)B(O)O`, the growth with DU-145 prostate is 59.6%; in the assay with K-562 leukemia, 62.7%; in the assay with MALME-3M melanoma it was 38.2%; in the assay with MDA-MB-231 breast it was 53.8%; in the assay with RXF 393 renal, -5.99% (active); in the assay on SF-268 CNS it was 69.9%. The growth in the assay with SF-295 CNS is 41%; in the assay on SF-539 CNS, -11.4% (active); with UACC-257 melanoma, 34.5%; with M14 melanoma, 38%.

As to `O=C(/C=C/c1ccc(Cl)cc1)c1ccc(Br)cc1`, the growth with DU-145 prostate was 101%; in the assay on K-562 leukemia, 97.5%; with MALME-3M melanoma it was 102%; with MDA-MB-231 breast, 102%; with RXF 393 renal it was 114%; with SF-268 CNS, 102%. The growth with SF-295 CNS was 95.9%; in the assay with SF-539 CNS, 94%; in the assay on UACC-257 melanoma, 106%; in the assay with M14 melanoma, 100%.

With `CCC(OC(=O)CC(C)C)c1ccccc1` (stereo not given), the growth is 103% with DU-145 prostate; 99.6% in the assay on K-562 leukemia; 110% with MALME-3M melanoma; 106% in the assay on MDA-MB-231 breast; 98.2% in the assay on RXF 393 renal; 93.7% with SF-268 CNS. Also, the growth with SF-295 CNS was 94.7%; in the assay on SF-539 CNS, 98.4%; with UACC-257 melanoma, 80.6%; with M14 melanoma, 102%.

Turning to `COc1cc(Cl)cc(-c2nn(-c3cccc(NC(=O)Nc4cccc(C(F)(F)F)c4)c3)cc2-c2ccncc2)c1`, the growth in the assay with DU-145 prostate was 15.9%; in the assay with K-562 leukemia, 7.61% (active); with MALME-3M melanoma it was -16.6% (active); in the assay with MDA-MB-231 breast, -9.21% (active); in the assay with RXF 393 renal, 11.8%; in the assay on SF-268 CNS it was 27.9%. In addition, the growth with SF-295 CNS is -7.87% (active); with SF-539 CNS, 17%; in the assay on UACC-257 melanoma, -11.7% (active); with M14 melanoma, 9.99% (active).

In the case of `CC(C)C[C@H](NC(=O)Cn1ccc2ccccc2c1=O)B(O)O`, the growth in the assay on DU-145 prostate is 73.5%; with K-562 leukemia it was 64%; with MALME-3M melanoma, 39.6%; in the assay on MDA-MB-231 breast, 88%; with RXF 393 renal, 10.3%; with SF-268 CNS, 79.6%. For the same molecule, the growth in the assay on SF-295 CNS is 69.5%; with SF-539 CNS, 15.9%; with UACC-257 melanoma, 42.1%; in the assay with M14 melanoma, 56%.

Values taken from PubChem BioAssay (NCI).
